Reference: PubChem BioAssay AID1645854 (Buhrlage Lab, Dana-Farber Cancer Institute and Novartis …, 2021)
About 140 (0.3%) of roughly 47,000 compounds were called active. Rule as the data show it: active = inhibition above about 30%; inactive = the rest. The list comes from a sample in which actives are over-represented; it also holds similar structures and randomly drawn compounds.

Each molecule was assayed against Ubiquitin carboxyl-terminal hydrolase 7 (Homo sapiens) (UniProt Q93009) (assay: blocks human USP7 ubiquitin-rhodamine cleavage (AID 1645854)). Details: purified USP7, Ub-rhodamine cleavage fluorescence; at 20 µM; hits give high values.
Chain of Ubiquitin carboxyl-terminal hydrolase 7 (Homo sapiens) (Q93009 whole entry, looked up): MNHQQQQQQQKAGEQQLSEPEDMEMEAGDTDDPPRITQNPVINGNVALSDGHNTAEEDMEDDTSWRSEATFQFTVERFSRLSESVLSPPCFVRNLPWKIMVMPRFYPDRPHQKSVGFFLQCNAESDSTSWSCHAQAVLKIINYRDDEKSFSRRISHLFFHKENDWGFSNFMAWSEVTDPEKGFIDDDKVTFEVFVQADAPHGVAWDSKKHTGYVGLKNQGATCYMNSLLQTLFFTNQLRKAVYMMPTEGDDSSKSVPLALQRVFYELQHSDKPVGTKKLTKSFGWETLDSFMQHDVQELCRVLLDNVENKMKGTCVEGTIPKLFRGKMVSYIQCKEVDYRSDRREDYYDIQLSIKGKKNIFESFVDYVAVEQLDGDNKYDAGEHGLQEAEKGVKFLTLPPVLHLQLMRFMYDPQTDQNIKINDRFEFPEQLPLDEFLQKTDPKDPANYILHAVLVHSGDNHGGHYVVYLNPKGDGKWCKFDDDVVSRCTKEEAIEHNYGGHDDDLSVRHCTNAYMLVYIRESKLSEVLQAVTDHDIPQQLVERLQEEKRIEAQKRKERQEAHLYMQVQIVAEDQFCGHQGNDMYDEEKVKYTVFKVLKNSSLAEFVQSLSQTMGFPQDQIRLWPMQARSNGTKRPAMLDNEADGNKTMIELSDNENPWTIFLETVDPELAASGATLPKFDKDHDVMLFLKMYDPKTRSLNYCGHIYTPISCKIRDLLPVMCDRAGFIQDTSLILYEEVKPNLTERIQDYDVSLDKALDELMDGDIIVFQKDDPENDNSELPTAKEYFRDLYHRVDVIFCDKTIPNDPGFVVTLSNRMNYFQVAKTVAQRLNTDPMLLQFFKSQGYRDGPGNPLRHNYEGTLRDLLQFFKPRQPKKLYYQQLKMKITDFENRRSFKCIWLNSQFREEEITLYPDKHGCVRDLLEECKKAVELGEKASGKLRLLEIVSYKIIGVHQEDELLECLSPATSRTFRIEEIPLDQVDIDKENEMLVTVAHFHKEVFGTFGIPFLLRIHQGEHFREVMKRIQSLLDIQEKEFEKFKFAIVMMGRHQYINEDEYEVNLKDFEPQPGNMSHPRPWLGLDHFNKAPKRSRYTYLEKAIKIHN

inhibition, inactive:
O=C(c1cc(=O)[nH]c2ccccc12)N1CCN(Cc2cn3ccccc3n2)CC1 -8.75%
O=C1CCC2C(c3ccc4c(c3)OCO4)CC1N2Cc1ccccc1 (stereo unspecified) -3.81%
O=S(=O)(c1cc(-c2noc(C3CC3)n2)cs1)N1CCc2ccccc21 7.51%
O=C(NCc1cccnc1)c1cc(-c2ccncc2)n(-c2ccc(F)cc2)n1 0.279%
COc1cccc(CC(NC(C)=O)C(=O)NC2CCN(C(=O)C3CCCCC3)CC2)c1 (stereo unspecified) 5.13%
Cn1c(SCc2ccc(Cl)cc2)nnc1-c1ccc2c(c1)OCCO2 -49.5%
CCc1ccccc1NC(=O)COc1nsnc1N1CCOCC1 -0.647%
CCS(=O)(=O)c1cccc(C(=O)Nc2c(C(N)=O)oc3ccccc23)c1 1.8%
CC(=O)NC(Cc1ccccc1F)C(=O)NC1CCN(C(=O)C2CC2)CC1 (stereo unspecified) 1.1%
COc1cccc(-n2nnc(-c3nnc(-c4ccccc4)o3)c2C)c1 -29.9%
c1cnc(N2CCC3(CCN(Cc4ccc5c(c4)OCO5)CC3)C2)nc1 6.59%
NC(=O)c1ccccc1NC(=O)C1CN(c2nc3c(F)cccc3s2)C1 -0.695%
CSc1ncnc2c1sc1nc(-c3ccccc3)c3c(c12)CC(C)(C)OC3 4.67%
COc1cccc(N2CCN(C(=O)Nc3ccc4c(c3)NC(=O)CO4)CC2)c1 3.68%
O=C(c1cccc(F)c1)N1CCN(Cc2cc(=O)c3ccccc3[nH]2)CC1 2.84%
CSc1cccc(NC(=O)CC(=O)Nc2ccc3nc4n(c(=O)c3c2)CCCCC4)c1 1.86%
COc1ccc(-c2nnc(-c3ccccc3)o2)cc1S(=O)(=O)N1CCc2ccccc2C1 8.25%
C/C=C(\C)C(=O)C(C)C1=CC(=O)C2=C(O[C@]3(C)CC[C@@H]4O[C@H](C(C)(C)O)CC[C@@]4(C)[C@@H]3C2)C1=O (stereo partly specified) -44.6%
Cn1cncc1-c1cncc(CC2CCCN(S(C)(=O)=O)C2)n1 (stereo unspecified) 0.0473%
COc1ccc(-c2nonc2NC(=O)Cc2ccccc2)cc1OC -0.82%
COc1ccc(-c2nnc(SCC(=O)c3cc(C)ccc3C)o2)cc1OC 9.96%
COc1ccccc1CNS(=O)(=O)c1ccc2c(c1)C(=O)N(C)c1ncccc1O2 1.09%
Cc1ccc(S(=O)(=O)N2CCN(C(=O)CN3CCc4ccccc43)CC2)cc1 -5.22%
CC(C)CCNC(=O)C(=O)c1cn(CC(=O)N2CCCC2)c2ccccc12 -9.94%
CN(C(=O)COc1ncnc2c1cnn2-c1ccccc1)C1CCCCC1 1.52%
CC(Nc1nnc(Cc2ccccc2)c(=O)[nH]1)c1ccccc1 (stereo unspecified) 19.7%
COCCN1C(=O)Cc2c(C)nc(C3(C)CCCN(c4ccnc(C)n4)C3)nc21 (stereo unspecified) -0.762%
Cn1nc(C(=O)N2CCOCC2)c2c1CN(Cc1cccnc1)CC2 -1.02%
CC(/C=C/C(=O)NO)=C\C(C)C(=O)c1ccc(N(C)C)cc1 (stereo unspecified) -1.05%
O=C(Nc1cccc(S(=O)(=O)N2CCCCCC2)c1)c1ccc(N2CCOCC2)c([N+](=O)[O-])c1 8.97%
CC(C)NC(=O)N1CC[C@H]2COC(=O)N(Cc3ccccc3)[C@@H]2C1 3.45%
COc1ccccc1NS(=O)(=O)c1ccc2c(c1)C(=O)N(C)c1ncccc1O2 2.84%
O=C(CCc1nc(-c2cccnc2)no1)Nc1cc(Cl)ccc1O -16.2%
CCOC(=O)Nc1cc(C)nn1-c1ncnc2c1cnn2-c1ccc(F)cc1 0.0906%
COc1cc2c(cc1OC)-c1cc(NCc3ccccc3)nc(=O)n1CC2 -10.1%
Cc1nc2sccn2c1CN1C[C@@H](c2ccccn2)[C@@]2(CCCCC(=O)N2)C1 5.2%
CN(C)CCNC(=O)c1ccc2c(c1)nc1n2CCN(C2CCCCC2)C1=O -3.11%
CCCNC(=O)c1nc2c(o1)CN(CC1CC1)C2 0.464%
COc1ccc(-c2nc3ccccc3c3nnc(SCC(N)=O)n23)cc1 6.48%
CC(C)(C)c1cc(-c2ccccc2)nc(-c2ccccc2)c1 1.78%
O=C(O)COc1cc(O)c2c(=O)cc(-c3ccccc3)oc2c1 -6.31%
Cc1nn(CC(=O)c2cc(C)n(-c3ccc4c(c3)OCO4)c2C)c(C)c1[N+](=O)[O-] -2.39%
CCN(c1ccccc1)S(=O)(=O)c1ccc2c(c1)OC(C)CN2C(C)=O (stereo unspecified) -10.2%
CC(C)C(=O)N[C@@H](CO)[C@H](O)c1ccc([N+](=O)[O-])cc1 0.416%
O=C(CCN1CCOC(Cn2cncn2)C1)N1CCCCC1 (stereo unspecified) 1.57%
Cn1c(=O)n(C2CCN(CCc3ccccc3)CC2)c2ncncc21 2.05%
CCCn1nccc1C(=O)NC[C@H]1C[C@@]2(C)[C@@H](O)CCCC[C@H]2N1C(C)=O 4.78%
COCCn1cnc2c1c(=O)n(CC(=O)Nc1c(C)cc(C)cc1C)c(=O)n2Cc1ccccc1 0.0199%
CC(=O)N1CCCn2c(nc(CNC(=O)c3cnn(C)c3)cc2=O)C1 6.8%
Cc1nn(Cc2ccccc2)c(C)c1C(=O)NS(=O)(=O)c1ccccc1Cl 1.27%
Cc1cc2nc(N3CCOCC3)n(CC(=O)Nc3ccccc3F)c(=O)c2n1C -0.476%
CCc1ccc(C(=O)COc2ncnc3scc(-c4ccccc4)c23)cc1 4.6%
CC12CCN(CCC(F)(F)F)CCN1C(=O)N(Cc1ccccn1)C2=O (stereo unspecified) -2.02%
CCCc1cc(=O)oc2cc(OCC(=O)NCc3ccc(OC)cc3)ccc12 1.51%
O=C(Nc1ccc(F)cc1)c1ccc(CN2CCOCC2)cc1 3.54%
Cc1ccccc1CS(=O)(=O)Cc1ccc(C(=O)Nc2noc3ccccc23)o1 2.52%
